Source: the supplement of paper PMC12024529

System: HEK293 WT BDD-FVIII-Gluc
Experiment: secreted FVIII-Gluc luciferase Z-score vs DMSO control; higher = more FVIII-Gluc secretion
Details: 5 µM
Protocol: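 Natural plant-compound library (480 compounds, ST catalogue IDs) screened on HEK293 cells stably expressing WT BDD-FVIII-Gaussia luciferase fusion at 5 µM. Secreted Gluc activity in the medium is given as a Z-score relative to DMSO controls.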

| Structure (SMILES) | secreted FVIII-Gluc luciferase Z-score |
| --- | --- |
| CC(C)c1ccc2c(c1)CCC1C(C)(CN)CCC[C@]21C (stereo partly drawn) | 0.04 |
| O=C(O)C1[C@H]2C[C@H]3c4[nH]c5ccccc5c4CCN3C[C@@H]2CC[C@@H]1O (stereo partly drawn) | 0.257 |
| CNC[C@H](O)c1ccc(O)c(O)c1 | 0.948 |
| COc1ccc2c(c1)[C@@]1(C)CCC[C@](C)(CO)C1CC2 (stereo partly drawn) | 0.437 |
| C[C@H]1C[C@]2(O[C@@H]2C)C(=O)O[C@@H]2CCN(C)C/C=C(/COC(=O)[C@]1(C)O)C2=O | 0.213 |
| CC(C)C1=CC2=CCC3C(C)(C(=O)O)CCC[C@]3(C)C2CC1 (stereo partly drawn) | 0.107 |
| COC(=O)[C@@H]1[C@H]2C[C@H]3c4[nH]c5ccccc5c4CCN3C[C@@H]2CC[C@@H]1O | 0.00333 |
| C[C@@H]1O[C@@H](O[C@H]2[C@H](Oc3cc(O)c4c(c3)O[C@H](c3ccc(O)cc3)CC4=O)O[C@H](CO)[C@@H](O)[C@@H]2O)[C@H](O)[C@H](O)[C@H]1O | 1.39 |
| CC(=O)[C@@H]1[C@H]2[C@H](C(=O)[C@H]3OC[C@@H]2O3)[C@H]2C=Cc3ccccc3N21 | 0.187 |
| O=C(N[C@H](CO)[C@H](O)c1ccc([N+](=O)[O-])cc1)C(Cl)Cl | 0.907 |
| O=c1cc(-c2cccc(O)c2)oc2c(O)c(O)ccc12 | -0.194 |
| Cc1cc(O)c2c(c1)C(=O)c1cc(O)cc(O)c1C2=O | -0.0482 |
| CC(=O)Oc1cc(OC(C)=O)c2c(=O)cc(-c3ccc(OC(C)=O)c(OC(C)=O)c3)oc2c1 | 0.33 |
| CC(=O)OCC1OC(Oc2cc(OC(C)=O)c3c(=O)cc(-c4ccc(OC(C)=O)c(OC(C)=O)c4)oc3c2)C(OC(C)=O)C(OC(C)=O)C1OC(C)=O (stereo not drawn) | -0.756 |
| COc1c(-c2ccc(O)c(O)c2)oc2cc(O)cc(O)c2c1=O | -0.415 |
| C=C(CO)C1Cc2c(ccc3c(=O)c4c(oc23)COc2cc(OC)c(OC)cc2-4)O1 (stereo not drawn) | 0.0519 |
| COc1ccc2oc(-c3ccc(O)cc3)cc(=O)c2c1 | 1.23 |
| C[C@]12CCC(=O)C=C1CC[C@@H]1[C@@H]2[C@@H](O)C[C@@]2(C)[C@H]1CC[C@]2(O)C(=O)CO | 4.35 |
| COc1ccc2c3c1O[C@H]1C[C@@H](O)C=CC31CCN(C)C2 (stereo partly drawn) | 0.116 |

| Structure (SMILES) | secreted FVIII-Gluc luciferase Z-score |
| --- | --- |
| Cc1cc2c(C(C)C)c(O)c(O)c3c2c(c1-c1c(C)cc2c(C(C)C)c(O)c(O)c4c2c1OC4N)OC3N (stereo not drawn) | -0.0294 |
| C[C@H](O)[C@H](O)[C@@H](O)c1cnc2nc(N)[nH]c(=O)c2n1 | 0.588 |
| O=C1c2ccccc2C(=O)c2c(O)c(O)cc(O)c21 | -0.332 |
| COc1ccc(-c2oc3cc(OC)c(OC(C)=O)c(OC)c3c(=O)c2OC)cc1OC(C)=O | -0.47 |
| CC1(C)CC[C@]2(C(=O)O)CC[C@]3(C)C(=CC[C@@H]4[C@@]5(C)CC[C@H](O)C(C)(C)[C@@H]5CC[C@]43C)[C@@H]2C1 | 0.157 |
| O=c1ccc2cc3ccoc3cc2o1 | -0.26 |
| O=c1cc(-c2ccc(O)cc2)oc2cc(O)cc(O)c12 | 0.864 |
| Nc1nc2c(c(=O)[nH]1)N=C(CNc1ccc(C(=O)NC(CCC(=O)O)C(=O)O)cc1)CN2 (stereo not drawn) | 0.62 |
| COC(=O)[C@@H]1C(O)CCC2CN3CCc4c([nH]c5ccccc45)C3CC21 (stereo partly drawn) | 0.187 |
| CC(C)[C@@H]1CC[C@@H](C)C[C@H]1OC(=O)[C@@H](C)O | -0.146 |
| Cc1cc2nc3c(=O)[nH]c(=O)nc-3n(CC(O)C(O)C(O)CO)c2cc1C (stereo not drawn) | 0.252 |
| NCCc1cnc[nH]1 | 0.378 |
| C[C@H]1O[C@@H](O[C@H]2[C@@H](O)C[C@H](O[C@H]3[C@@H](O)C[C@H](O[C@H]4CC[C@@]5(C)[C@H](CC[C@@H]6[C@@H]5CC[C@]5(C)[C@@H](C7=CC(=O)OC7)CC[C@]65O)C4)O[C@@H]3C)O[C@@H]2C)C[C@H](O)[C@@H]1O | -4.57 |
| O=c1[nH]cnc2c1ncn2C1OC(CO)C(O)C1O (stereo not drawn) | -0.0892 |
| O=c1cc(-c2ccc(O)c(O)c2)oc2cc(OC3OC(CO)C(O)C(O)C3O)cc(O)c12 (stereo not drawn) | -0.168 |
| O=c1cc(-c2ccccc2O)oc2c1ccc1ccccc12 | 0.301 |
| COc1ccc2c(c1OC)C(=O)O[C@H]2[C@H]1c2c(cc3c(c2OC)OCO3)CCN1C | 0.932 |
| COc1cccc(-c2cc(=O)c3cc(O)ccc3o2)c1 | 0.695 |
| CN1CCC[C@H]1c1cccnc1 | 0.197 |
